This is one part of a sample in which hits are shown more often than they occur.
Dicer inh: inhibitors of human Dicer processing of pre-microRNA. Q9UPY3. cat-ELCCA pre-miR-21 Dicer processing, chemiluminescence; active compounds read high. z-score at 25 µM. 6% of 47,000 active; in the data active = z-score above about 3, passing the limit was not always enough;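 note: higher signal means more uncleaved substrate so more Dicer inhibition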
Each line names hits and unclear results; the compound was inactive in the other large screens.

O=C(c1ccccc1)c1cccc(Cl)c1	none
c1ccc(-c2nc(NCCN3CCOCC3)c3ccccc3n2)cc1	Dicer inh 3.3
COc1ccc(Nc2cc(C(F)(F)F)ccc2Cl)c(C(=O)O)c1	none
CC(C)S(=O)(=O)c1csc(C(=O)O)c1	none
COc1ccccc1OCC(O)CN1CCC(C)CC1 (configuration not stated)	none
CCOc1ccc2[nH]c(C)c(CN3CCCC3)c(=O)c2c1	none
Cn1c(N)c(C(C[N+](=O)[O-])c2ccc(Cl)cc2Cl)c(=O)n(C)c1=O (configuration not stated)	Dicer inh 3.43
CN(C)/C=N/NC(=O)COc1ccc(SC(F)(F)F)cc1	none
COCCCN1C(=O)C(=O)/C(=C(\O)c2ccccc2)C12C(=O)N(C)c1ccccc12 (configuration not stated)	Dicer inh 3.9
CCOc1ccc(C2Nc3cc(C)c(C)cc3NC3=C2C(=O)CC(C)(C)C3)cc1 (configuration not stated)	none
Cc1ccc(N2C(=O)C3C(c4ccccc4)OC4(C(=O)c5ccccc5C4=O)C3C2=O)cc1Cl (configuration not stated)	none
CCCN1C(=O)C(NC(C)=O)c2cc(Br)ccc21 (configuration not stated)	none
COc1cc2c(cc1OC)C(C)N(S(C)(=O)=O)CC2 (configuration not stated)	none
CC(NS(=O)(=O)c1ccc(N)cc1)C(=O)O (configuration not stated)	none
CN(C)c1ccc(C2Nc3ccccc3NC3=C2C(=O)CC(c2ccccc2)C3)cc1 (configuration not stated)	none
CCCCc1nc(N2CCC(C)CC2)c(C#N)c2c1COC(C)(C)C2	none
CCCCNC(=O)Oc1ccc2sc(=O)oc2c1	none
COc1ccc(C2CC(=O)C3=C(C2)Nc2ccccc2NC3c2ccccc2)cc1 (configuration not stated)	Dicer inh 3.5
O=C1CSCC(=O)N1c1ccccc1N1CCOCC1	none
O=C(Nc1ccccc1)c1cc2ccc3ccccc3c2s1	Dicer inh 3.5
CCOC(=O)CCCCCN1C(=O)c2cccc3cccc(c23)C1=O	none
CCOc1ccc(-c2nn3c(COc4ccccc4)nnc3s2)cc1	none
C=CCc1c(CCC)nc(SCc2ccc(F)cc2)[nH]c1=O	none
Cc1cc2n(n1)C(c1cccc(O)c1)Nc1ccccc1-2 (configuration not stated)	none
Fc1ccc(CN2C3=NCCN3c3ccccc32)cc1	Dicer inh 7.44
Cc1ccc(NC(=S)NNC(=O)CCc2ccc(O)cc2)c(Cl)c1	none
Nc1nc(-c2ccc3ccccc3c2)cs1	none
CCn1c(NCCCO)nc2c1c(=O)[nH]c(=O)n2C	none
COc1ccc(Oc2coc3cc(OC(=O)c4cccs4)ccc3c2=O)cc1	none
Cc1cccc(Cl)c1NC(=O)Nc1ccc(N2CCCCC2)cc1	none
Cc1ccc(S(=O)(=O)N2CCN(c3nc(C)nc4sc5c(c34)CCCC5)CC2)cc1	none
CCOc1ccc(/C=C/c2nc(-c3cccc(C)c3)no2)cc1OCC	none
COCCCN1C(=O)C(=O)/C(=C(/O)c2ccc(C)cc2)C1c1ccc(N(C)C)cc1 (configuration not stated)	Dicer inh 3.2
C=CCN1C(=O)C2(/C(=C(/O)c3ccccc3)C(=O)C(=O)N2CCN2CCOCC2)c2ccccc21 (configuration not stated)	none
CCCc1ccc(NCN2C(=O)c3ccccc3C2=O)cc1	none
CSC1=C(C#N)C(=O)NC(C)(C)S1	none
FC(F)(F)c1c(-c2nnnn2-c2ccccc2)cnn1-c1ccccc1Cl	none
Cc1nc(-c2ccccc2)sc1C(=O)Nc1ccc2ccccc2n1	none
COc1ccc(Oc2coc3cc(OC(=O)c4ccco4)ccc3c2=O)cc1	none
O=C(Cn1c(NCCO)nc2ccccc21)c1cccc2ccccc12	Dicer inh 4.2
C=CCn1c(SCC(=O)Nc2ccc3c(c2)OCCO3)nc2sc3c(c2c1=O)CCC3	none
O=C1CSC2(C(=O)Nc3ccccc32)N1c1ccccc1 (configuration not stated)	none
CCN(CC)c1ccc(Nc2nc(-c3sc(N)nc3C)cs2)cc1	none
O=C(CC1(O)C(=O)N(CCc2ccccc2)c2ccc(Br)cc21)c1ccccn1 (configuration not stated)	none
COc1ccc(/C=C/c2sc3ccccc3[n+]2CCCS(=O)(=O)[O-])c(OC)c1	none
COC(=O)c1csc2c(C(F)(F)F)cc(N3CCN(C(=O)c4cccs4)CC3)nc12	none
COC(=O)c1c(NC(=O)CCCC(=O)O)sc2c1CCC(C)C2 (configuration not stated)	none
Cc1cccc(C)c1NC(=O)NCCCO	none
COc1ccc(OC)c2c(C)cc(N3CCCC3)nc12	none
O=C(CCc1nc(-c2ccc(Cl)cc2)no1)NNS(=O)(=O)c1cc(Cl)c(Cl)cc1Cl	none
C=CCSc1nc2ccccc2n1CC(=O)O	none
COc1ccc(-c2c(C(F)(F)F)nn3c(C)c(-c4ccccc4)c(C)nc23)cc1	none
COc1cc(/C=C/c2[nH]c(=O)[nH]c(=O)c2[N+](=O)[O-])ccc1OC(C)C	none
CC1(C)CC(=O)c2sc(NC(=O)COc3ccc(Cl)cc3)nc2C1	none
COc1ccccc1C(C[N+](=O)[O-])c1c(N)n(C)c(=O)n(C)c1=O (configuration not stated)	none
O=C(CSc1nc2ccccc2nc1N1CCOCC1)NCC1CCCO1 (configuration not stated)	Dicer inh 3
Cc1c(-c2nnnn2-c2ccccc2)cnc2ccccc12	none
O=C(Nc1ccc(Cl)cc1)SCc1c(Cl)cccc1Cl	none
N#Cc1c(-c2ccco2)nc(SCC(=O)Nc2ccccc2Cl)[nH]c1=O	none
O=c1c(Nc2ccccc2)c(Nc2ccccc2)c1=O	Dicer inh 7.3
CC(=O)N1N=C(c2cc(C)ccc2[N+](=O)[O-])OC1c1ccc(N(C)C)cc1 (configuration not stated)	none
Cc1c(-c2nnc(-c3cccc(C(F)(F)F)c3)o2)sc2nc(-c3ccc(Cl)cc3)nn12	none
O=C(O)c1cccc(Sc2cccc(C(=O)O)c2)c1	none
COc1ccc(S(=O)(=O)NNc2c(Cl)cc(Cl)cc2Cl)cc1OC	none
Cc1ccc(-c2nc3n(n2)C(=O)CC(c2ccc4c(c2)OCO4)S3)cc1 (configuration not stated)	none
FC(F)(F)c1[nH]ncc1-c1nnnn1-c1ccccc1	Dicer inh 3.3
O=C(Nc1ccc(F)cc1F)C(=S)N1CCOCC1	none
CCOC(=O)NC(=S)Nc1cc(C(F)(F)F)cc(C(F)(F)F)c1	none
CCOC(=O)C1=C(C)NC(=O)N(C(C)=O)C1c1ccccc1 (configuration not stated)	none
CN1N=C(c2ccccc2)CSC1=Nc1ccccc1Cl	none
Cc1c(C(=O)Nc2ccccc2)cc(C(C)(C)C)n1-c1ccccc1	none
Cc1ccsc1C1N=C(N)Nc2nc3ccccc3n21 (configuration not stated)	none
O=S(=O)(Cc1ccccc1)c1nc2ccccc2[nH]1	none
NNC(=O)c1c(-c2ccccc2)c(-c2ccccc2)nn2nnnc12	none
CC(=O)Nc1ccc(NC(=O)CCC(=O)O)cc1	none
COc1ccc(N2CCN(c3oc(COc4ccc(F)cc4)nc3C#N)CC2)cc1	none
Cc1nc([N+](=O)[O-])cn1CCCOc1ccc(Cl)cc1	none
CCCCCOC(=O)C1=C(C)NC2=C(C(=O)CCC2)C1c1ccccc1OCCC (configuration not stated)	none
COC(=O)c1ccsc1NC(=O)c1cccs1	none
Cc1nn(C)cc1CNC(=O)c1cnn2c(C(F)(F)F)cc(-c3ccc(Br)cc3)nc12	none
CCOC(=O)c1c[nH]c2cc(OC)ccc2c1=O	none
COc1ccccc1-c1nnc2ccc3ccccc3n12	Dicer inh 3
Nc1ccccc1Sc1nc(Sc2ccccc2N)c(C(F)(F)F)cc1C(F)(F)F	none
